Data taken from PubChem BioAssay (NCI).
About 83,000 compounds went through this panel and 20% of them were active in at least one assay; those are over-represented in the sample as a whole.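 Treatment: one concentration, 48 hours, 96-well format. Scoring: percent growth, with anything below 10 considered active.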 Values without a mark were called inactive. Active and inactive are the calls of the source.

system: NCI/ADR-RES ovarian; assay: NCI-60 one-dose screen, 48 h (100 = growth as untreated, 0 = no growth, -100 = all killed); conditions: 10 µM unless noted

In the case of `CC(C)CCC[C@@H](C)[C@H]1CC[C@H]2[C@@H]3CC=C4C[C@@H](C(C(=O)O)C(=O)O)CC[C@]4(C)[C@H]3CC[C@]12C`, the growth is reported as -1.29% (active).
With `O=C(OCc1ccc2c(Cl)cc(Cl)c(O)c2n1)n1cncn1` the growth was 5.53% (active).
In the case of `N#CC1=C(N)Oc2c(sc3c(F)cccc23)C1c1ccc(F)cc1` (stereo not drawn), the growth is reported as 4.36% (active).
With `Cc1cnc(C(=O)NNc2nc3sc4c(c3c(=O)n2C)C(C)CCC4)cn1` (stereo not drawn) the growth was 1.29% (active).
With `CO[C@H]1/C=C(/C)CCC[C@H](C)[C@H](O)[C@@H](C)C(=O)C(C)(C)[C@@H](O)CC(=O)O[C@@H]1/C(C)=C/c1csc(C)n1` the growth was -36.7% (active).

In order of falling growth:
1. NC(=O)CCC(C(=O)O)N1C(=O)c2ccc(O)cc2C1=O (stereo not drawn)  132%
2. Cn1ccc2c3c(ccc21)CC3=O  115%
3. COc1cc(-c2nc3cc(Cl)c(Cl)cc3[nH]2)ccc1OCC(=O)N=Nc1c(O)[nH]c2ccc([N+](=O)[O-])cc12  109%
4. COc1cc(OC)cc(C2=C3CC[C@@H]4[C@H](CC[C@]5(C)C(=O)CC[C@@H]45)C3=CC3C(O)c4cccnc4N4C(=O)COC234)c1 (stereo partly drawn)  105%
5. CCn1c(=S)[nH]c2c(=O)n(C)c(=O)n(C)c21  103%
6. O=C(Nc1ccc(NC(=O)c2cc(=O)[nH]c3ccccc23)cc1)Nc1cccc(C(F)(F)F)c1  103%
7. N#Cc1nn(-c2cc(=O)[nH]c3ccc(Cl)cc23)c(N)c1C#N  98.5%
8. COc1ccc2nc(NC(=O)CSc3nnc4n3S(=O)(=O)c3ccccc3N4C)sc2c1  98.5%
9. O=C1c2ccc3c4ccc5c6c(ccc(c7ccc(c2c37)C(=O)N1CCC[P+](c1ccccc1)(c1ccccc1)c1ccccc1)c64)C(=O)N(CCC[P+](c1ccccc1)(c1ccccc1)c1ccccc1)C5=O  97.2%
10. CCc1ccc(Oc2cn[nH]c2-c2ccc(OCCc3ccc(F)cc3)cc2O)cc1  89.2%
11. O=C(CCCCC1CCSS1)Nc1ncnc2n[nH]c(-c3ccc(Oc4ccccc4)cc3)c12 (stereo not drawn)  89%
12. Cc1cc2c(O)c(-c3cc(Cl)ccc3Cl)c3sc(=O)oc3c2cc1C  85.3%
13. C=C(C)[C@@H]1CC[C@]2(C(=O)N3CCN(C)CC3)CC[C@]3(C)[C@H](CC[C@@H]4[C@@]5(C)CC(=C/c6ccncc6)/C(=N/O)C(C)(C)[C@@H]5CC[C@]43C)[C@@H]12  78.8%
14. N=C(N)c1ccc(-c2ccc(-c3ccc(Cl)cc3)s2)nc1  67.4%
15. C/C(=N\NC(=O)c1ccccc1O)c1cccc(/C(C)=N/NC(=O)c2ccccc2O)n1  59.1%
16. O=C1c2c(c3c4ccc(Br)cc4oc3c3[nH]c4ccccc4c23)C(=O)N1O  56.2%
17. CSc1nnc(-c2cnn3c2NC(c2ccccc2)C3)n1-c1ccc(C(F)(F)F)cc1 (stereo not drawn)  56%
18. CCN1CCN(c2cc(C(=O)Nc3nc(-c4cc(OC)c(OC)c(OC)c4)cs3)cc(C(F)(F)F)c2)CC1  55.8%
19. C=C(C)[C@@H]1CC[C@]2(C(=O)NCC#CCN3CCN(C)CC3)CC[C@]3(C)[C@H](CC[C@@H]4[C@@](C)(CCC#N)[C@H](C(=C)C)CC[C@]43C)[C@@H]12  55.8%
20. C=C(CNCCc1ccc(O)cc1)[C@@H]1CC[C@]2(CO)CC[C@]3(C)[C@H](CC[C@@H]4[C@@]5(C)CCC(NCCO)C(C)(C)[C@@H]5CC[C@]43C)[C@@H]12 (stereo partly drawn)  53.8%
21. c1ccc(C2=NN[C@H](c3cn(-c4ccccc4)nc3-c3ccccc3)C2)cc1  48.9%
22. Cc1nnc(-n2c(O)cc(=O)n(-c3ccccc3)c2=S)nc1/C=C/c1ccc(N(C)C)cc1  44.6%
23. CN(C)CCCn1c2c(c3ncccc3c1=O)C(=O)c1ccccc1-2  42.7%
24. O=C(/C=C/c1cn(-c2ccccc2)nc1-c1ccc([N+](=O)[O-])cc1)c1ccc(Cl)cc1  41.1%
25. O=C1c2cc(Cl)ccc2S(=O)(=O)c2c(NCCCNCCO)nc3ccccc3c21  40.6%
26. C=CC(=O)NCc1ccc(Nc2nccc(-c3ccc(N4CCCC4)c(C#N)c3)n2)cc1  34.4%
27. Fc1ccc2[nH]cc(-c3nonc3-c3c[nH]c4ccc(Br)cc34)c2c1  23%
28. COc1ccc(/C=N/C2=C(C#N)C(c3cccc(Cl)c3)c3c(ccc4ccccc34)O2)cc1 (stereo not drawn)  22.1%
